Experimental findings from PubChem BioAssay (NCATS) are described below.

The structures appear in SMILES notation. Inconclusive results are not listed. Active and inactive are the calls of the source. Calls come from the whole dose curve; as a rule, active = well fitted inhibition curve with a large enough effect; inconclusive = small, poorly fitted or top-dose-only effect; inactive = no such curve, though single readings can be large or run the other way.
Potency is the fitted concentration of half-maximal effect.

The experiment can be described thus: qHTS Screen of the MIPE 4.0 Collection Against Ewings Sarcoma (TC32) (AID 1259256). Note: nearly all actives have a fitted effect of over 45% in size. Particulars: TC32 Ewing sarcoma viability, CellTiter-Glo, 48 h; series mostly up to 45.8 µM. The text has this: There is a large unmet medical need for treatments for Ewing sarcoma, a pediatric sarcoma. We sought to identify compounds that inhibited Ewing sarcoma cells in vitro with the goal to then test promising drugs in two drug combinations in vitro to look for synergistic drug combinations. Promising combinations would then proceed to additional validation, including in vivo testing.
Using the NCATS developed oncology compound library called the Mechanism of Interrogation Plate (MIPE), four Ewing sarcoma cell lines were evaluated (TC32, TC71, RDES, EW8). Compounds, in a 12-point titration series, were incubated with cells for 48 hours and the read out was cell viability (CellTiter-Glo from Promega). These initial experiments were used to select appropriate concentrations of each single agent for subsequent two-drug matrix combinations such that the concentrations in the matrices would span both activity and non-activity.
Cells, in the log phase of growth, were seeded in 5 uL of RPMI plus 5% FBS, […] L-glutamine, 100 U/ml penicillin and 100 ug/ml streptomycin into 1536-well solid-bottom white tissue culture treated Greiner Bio One Plates (789173-F) using a MultiDrop Combi (Thermofisher Scientific) dispenser and a small sterile cassette. One column was media alone to be used as a :"no cells" control. The plates were then covered with sterilized stainless steel gasketed lids from Kalypsys. After allowing cells to attach for 4 hours, 23 nL of test compound or control (negative control DMSO and positive control 9.2 uM Bortezomib-final) were added from a 1536-well polypropylene compound source plate to each well using a 1536 head pin tool from Kalypsys. Cells were then incubated for 48 hours at 37C, 95% relative humidity and 5% CO2. After 48 hours, plates were removed from the incubator and 3 uL of CellTiter-Glo (Promega) was added using an Aurora Flying Reagent Dispenser Bioraptor. Plates were incubated at room temperature for 10 minutes prior to reading the luminescence on the Viewlux (PerkinElmer). The relative luciferase units are used to calculate the percent activity using the activity of DMSO in the cells and no cells columns for normalization of no inhibition and full inhibition respectively.
In general terms: qHTS replaces the single test concentration by a dilution series.
Regarding `N#CC(=C(N)Sc1ccc(N)cc1)c1ccccc1C(F)(F)F`, the Potency is 5260 nM (active). For the molecule `COc1cc(C)c(Sc2cnc(NC(=O)c3ccc(CNC(C)C(C)(C)C)cc3)s2)cc1C(=O)N1CCN(C(C)=O)CC1` (stereo not given), the Potency is 2960 nM (active).

Consider `N#CNC(=NCCCCCCOc1ccc(Cl)cc1)Nc1ccncc1`, for which the Potency result is “inactive”. For the molecule `O=C(NCc1ccccc1)[C@H](Cc1ccccc1)NC(=O)[C@@H]1O[C@@H]1C(=O)NCCc1ccc(O)cc1`, the Potency was 1180 nM (active). For `C=CC(=O)Nc1cc(NC(=O)c2ccc(C)c(NC(=O)c3ccno3)c2)cc(C(F)(F)F)c1` the value was 23500 nM (active); for `C=Cc1c(C)c2cc3nc(cc4[nH]c(cc5nc(cc1[nH]2)C(C)=C5CCC(=O)O)c(CCC(=O)OC)c4C)[C@@]1(C)C3=CC=C(C(=O)OC)[C@H]1C(=O)OC`, 74.3 nM (active). The value for `CC(N[C@H]1CCCC[C@H]1NC(=O)c1ccc(Cl)cc1)c1cccc2ccccc12` (stereo not given in full) was “inactive”. `CCc1cnn2c(NCc3ccc[n+]([O-])c3)cc(N3CCCC[C@@H]3CCO)nc12`: the Potency was 23.5 nM (active).

Regarding `CC(C(C)N1CC(=O)NC(=O)C1)N1CC(=O)NC(=O)C1` (stereo not given), the Potency entry was “inactive”. With `FC(F)(F)c1ccc(Nc2nc3ccc(Oc4ccnc(-c5ncc(C(F)(F)F)[nH]5)c4)cc3[nH]2)cc1`, the Potency is 9350 nM (active). For `CC(=CC(=O)Nc1ccccc1C(=O)O)c1ccc2ccccc2c1` the value was 9350 nM (active); for `C[C@H](NCc1ccc2c(c1)nc(NC(=O)c1ccc(-c3cn[nH]c3)s1)n2CCc1ccccc1)C(C)(C)C`, 2960 nM (active). As for `CC(=O)OCC(=O)[C@@]12N=C(C)O[C@H]1C[C@H]1[C@@H]3CCC4=CC(=O)C=C[C@]4(C)[C@@H]3[C@@H](O)C[C@@]12C`, the Potency result is “inactive”. As to `O=C(Nc1cccc(Nc2ncc(Br)c(NCCc3cnc[nH]3)n2)c1)N1CCCC1`, the Potency is 296 nM (active). For `Cn1cc(-c2cnn3c(N)c(Br)c([C@H]4CCCNC4)nc23)cn1` the value was 187 nM (active); for `Cc1coc2c1C(=O)C(=O)c1c-2ccc2c(C)cccc12`, “inactive”.

As for `CCOc1cc2c(c(F)c1OCC)C(=N)N(CC(=O)c1cc(N3CCOCC3)c(OC)c(C(C)(C)C)c1)C2`, the Potency was 8330 nM (active). Turning to `NC1=N[C@H]2[C@H](CS[C@H]2CCCCC(=O)O)N1`, the Potency result is “inactive”. For the molecule `C#C[C@]1(O)CC[C@@H]2[C@@H]3CCc4cc(O)ccc4[C@H]3CC[C@@]21C`, the Potency was 20900 nM (active). Consider `Nc1nc(=O)n([C@H]2C[C@H](O)[C@@H](CO)O2)cc1F`, for which the Potency is 29.6 nM (active).

As for `CC(=O)N[C@H]1[C@@H]([C@H](O)[C@H](O)CO)OC(C(=O)O)=C[C@@H]1N=C(N)N`, the Potency result was “inactive”. Regarding `CC(=O)O[C@]1(C(C)=O)CC[C@H]2[C@@H]3C=C(C)C4=CC(=O)CC[C@]4(C)[C@@H]3CC[C@@]21C`, the Potency is 5260 nM (active). As for `CCOC(=O)[C@@H](N)Cc1ccc(-c2cc(O[C@H](c3ccc(Cl)cc3-n3ccc(C)n3)C(F)(F)F)nc(N)n2)cc1`, the Potency is 20900 nM (active). For `O=S(=O)(O)CCSSCCS(=O)(=O)O`, the Potency entry is “inactive”. `CC(C)N(CC[C@H](c1ccccc1)c1cc(CO)ccc1O)C(C)C`: the Potency entry was “inactive”.

Regarding `CC[C@@]1([C@@H]2O[C@@H]([C@H]3O[C@@](O)(CO)[C@H](C)C[C@H]3C)C[C@H]2C)CC[C@H]([C@]2(C)CC[C@]3(C[C@H](O)[C@@H](C)[C@@H]([C@@H](C)[C@@H](OC)[C@H](C)C(=O)O)O3)O2)O1`, the Potency was 162 nM (active). For `CC(=O)C1=C(O)C=C2Oc3c(C(C)=O)c(O)c(C)c(O)c3C2(C)C1=O` (stereo not given) the value was “inactive”; for `O=C(Nc1ccc(Oc2ccnc3[nH]ccc23)c(F)c1)c1cccn(-c2ccc(F)cc2)c1=O`, “inactive”. The value for `CC(O)(C#Cc1ccc2c(c1)N(c1nc(N)ncc1Cl)CC2)c1nccs1` (stereo not given) was 20900 nM (active).

With `C=CC1=C(C(=O)O)N2C(=O)[C@@H](NC(=O)C(=NO)c3csc(N)n3)[C@H]2SC1`, the Potency entry is “inactive”.

Consider `CC(C)c1cc(C(C)C)c(CC(=O)NS(=O)(=O)Oc2c(C(C)C)cccc2C(C)C)c(C(C)C)c1`, for which the Potency result is “inactive”.

For the molecule `COc1cc2ncnc(Nc3cccc(Br)c3)c2cc1OC`, the Potency was 833 nM (active). For `COc1ccc(C[C@@H](C)[C@@H](C)Cc2ccc(OC)c(OC)c2)cc1OC` the value was “inactive”; for `NC[C@H]1O[C@H](O[C@H]2[C@@H](O)[C@@H](O[C@H]3O[C@H](CO)[C@@H](O)[C@H](N)[C@@H]3O)[C@H](N)C[C@@H]2N)[C@H](N)C[C@H]1O`, “inactive”. For `CCn1c(=O)c2c(nc(C=Cc3ccc(OC)c(OC)c3)n2C)n(CC)c1=O` the value was “inactive”; for `CC1(C)O[C@@H]2C[C@H]3[C@@H]4CCC5=CC(=O)C=C[C@]5(C)[C@@H]4[C@@H](O)C[C@]3(C)[C@]2(C(=O)CO)O1`, “inactive”; for `CCN(CC)CCCCNc1ncc2c(n1)N(C)C(=O)N(c1c(Cl)c(OC)cc(OC)c1Cl)C2`, 20900 nM (active). For the molecule `Cc1[nH]c(C=C2C(=O)Nc3ccccc32)c(C)c1CCC(=O)O`, the Potency is 235 nM (active).

On to `CN[C@@H]1C[C@H]2O[C@@](C)([C@H]1OC)n1c3ccccc3c3c4c(c5c6ccccc6n2c5c31)C(=O)N[C@H]4O`, for which the Potency is 187 nM (active). For `CC(=O)SCC(Cc1ccccc1)C(=O)NCC(=O)OCc1ccccc1` (stereo not given) the value was 743 nM (active).
